# In PubChem BioAssay:
# Activity calls are given as the source filed them.
# Assays:
# [1] = test system: Plasmodium falciparum Sir2 (PF13_0152, Sir2A); assay: pfSir2 binders on small-molecule microarrays, primary screen, biochemical, small-molecule microarray, 635 nm fluorescence (AID 1098); settings: small-molecule microarray binding, fluorescence 635 nm; higher = more signal;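 also: score merges spot fluorescence intensity with its signal-to-noise ratio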
# [2] = small-molecule microarray binders of probe aDKK1, primary screen, biochemical, biotinylated probe, 635/667 nm fluorescence (AID 1099); settings: higher = more signal;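 also: score merges 667nm spot fluorescence with signal to noise across triplicate slides; reference of the scale not given here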
# [3] = small-molecule microarray binders of probe aCHRDL2, primary screen, biochemical, biotinylated probe, 635/667 nm fluorescence (AID 1100); settings: higher = more signal
# [4] = splicing luciferase reporter signal modulators, primary screen, spliceosome inhibition project, cell-based, HEK293, splice +/- reporter (AID 1101); settings: luminescence, 24 h, higher = more signal, called active from +8 up or from −8 down;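 also: HEK293 cells carrying a splicing-competent luciferase reporter gene; test concentration not given here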
# [5] = molecular target: Fibroblast growth factor 10 (Homo sapiens) (UniProt O15520); assay: FGF10 binders on small-molecule microarrays, primary screen, biochemical, small-molecule microarray, 635 nm fluorescence (AID 1102); settings: FGF10 binding, fluorescence 635 nm, higher = more signal
# Sequence of Fibroblast growth factor 10 (Homo sapiens) (O15520 whole entry, looked up): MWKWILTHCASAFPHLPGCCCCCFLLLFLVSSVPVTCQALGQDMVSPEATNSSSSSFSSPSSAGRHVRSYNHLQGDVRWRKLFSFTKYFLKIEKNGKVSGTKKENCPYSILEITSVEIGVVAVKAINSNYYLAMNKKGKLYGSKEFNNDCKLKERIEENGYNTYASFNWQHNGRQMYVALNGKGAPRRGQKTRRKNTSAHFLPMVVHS
# [6] = test system: glycogen synthase kinase-3 (GSK3A per assay name; protocol says GSK3B); assay: GSK3 binders on small-molecule microarrays, primary screen, biochemical, small-molecule microarray, 635 nm fluorescence, GSK3A (AID 1103); settings: small-molecule microarray binding, fluorescence 635 nm; higher = more signal; also: the record names both GSK3A and GSK3B
# [7] = molecular target: Epidermal growth factor receptor (Homo sapiens) (UniProt P00533); assay: EGFR binders on small-molecule microarrays, primary screen, biochemical, small-molecule microarray, 635 nm fluorescence (AID 1104); settings: EGFR binding, higher = more signal;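 also: score merges 667 nm emission intensity with spot signal to noise over triplicate slides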
# Sequence of Epidermal growth factor receptor (Homo sapiens) (P00533 whole entry, looked up): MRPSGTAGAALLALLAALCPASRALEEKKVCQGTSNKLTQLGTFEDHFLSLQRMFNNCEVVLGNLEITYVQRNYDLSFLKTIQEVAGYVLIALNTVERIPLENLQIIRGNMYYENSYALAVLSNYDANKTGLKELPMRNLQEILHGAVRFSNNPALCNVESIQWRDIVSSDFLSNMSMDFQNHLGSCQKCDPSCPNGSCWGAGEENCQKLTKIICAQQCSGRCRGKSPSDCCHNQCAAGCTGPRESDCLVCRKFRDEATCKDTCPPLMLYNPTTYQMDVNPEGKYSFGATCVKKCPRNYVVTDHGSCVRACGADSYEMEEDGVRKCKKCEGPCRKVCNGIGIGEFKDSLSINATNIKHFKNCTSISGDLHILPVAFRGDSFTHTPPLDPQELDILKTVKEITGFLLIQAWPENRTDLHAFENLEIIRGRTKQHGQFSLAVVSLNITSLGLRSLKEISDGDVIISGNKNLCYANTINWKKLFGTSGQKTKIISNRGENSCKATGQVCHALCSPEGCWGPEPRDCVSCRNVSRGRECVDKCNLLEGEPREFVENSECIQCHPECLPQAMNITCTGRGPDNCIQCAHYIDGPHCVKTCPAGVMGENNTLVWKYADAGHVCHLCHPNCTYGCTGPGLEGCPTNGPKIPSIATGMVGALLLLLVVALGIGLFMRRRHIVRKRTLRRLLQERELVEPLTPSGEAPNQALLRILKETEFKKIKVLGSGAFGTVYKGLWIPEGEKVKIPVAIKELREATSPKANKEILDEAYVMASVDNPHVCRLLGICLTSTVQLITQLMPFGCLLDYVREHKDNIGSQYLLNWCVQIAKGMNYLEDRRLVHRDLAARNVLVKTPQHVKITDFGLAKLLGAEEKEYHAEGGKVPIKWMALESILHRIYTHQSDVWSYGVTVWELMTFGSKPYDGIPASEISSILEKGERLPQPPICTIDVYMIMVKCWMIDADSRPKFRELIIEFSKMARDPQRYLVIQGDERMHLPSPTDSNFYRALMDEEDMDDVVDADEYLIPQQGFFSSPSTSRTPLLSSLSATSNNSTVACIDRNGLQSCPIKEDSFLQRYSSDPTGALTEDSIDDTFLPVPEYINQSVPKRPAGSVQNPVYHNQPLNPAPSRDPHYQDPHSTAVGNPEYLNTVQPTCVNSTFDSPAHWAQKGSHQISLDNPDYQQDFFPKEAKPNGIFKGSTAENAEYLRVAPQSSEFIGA
# [8] = molecular target: Follistatin-related protein 3 (Homo sapiens) (UniProt O95633); assay: FSTL3 binders on small-molecule microarrays, primary screen, biochemical, small-molecule microarray, 635 nm fluorescence (AID 1105); settings: FSTL3 binding, higher = more signal;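 also: score merges emission near 667 nm and signal to noise per printed spot across three slides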
# Sequence of Follistatin-related protein 3 (Homo sapiens) (O95633 whole entry, looked up): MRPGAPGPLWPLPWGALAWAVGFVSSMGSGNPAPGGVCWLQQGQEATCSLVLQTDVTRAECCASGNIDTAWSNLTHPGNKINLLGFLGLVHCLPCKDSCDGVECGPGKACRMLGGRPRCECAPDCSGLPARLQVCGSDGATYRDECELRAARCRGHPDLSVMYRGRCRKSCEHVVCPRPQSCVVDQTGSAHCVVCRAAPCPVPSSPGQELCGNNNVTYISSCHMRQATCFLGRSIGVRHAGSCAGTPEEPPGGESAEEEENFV
# [9] = molecular target: Dickkopf-related protein 1 (Homo sapiens) (UniProt O94907); assay: DKK1 binders on small-molecule microarrays, primary screen, biochemical, small-molecule microarray, 635 nm fluorescence scan (AID 1106); settings: DKK1 binding, higher = more signal;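 also: score merges emission near 667 nm with signal to noise over three replicate slides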
# Sequence of Dickkopf-related protein 1 (Homo sapiens) (O94907 whole entry, looked up): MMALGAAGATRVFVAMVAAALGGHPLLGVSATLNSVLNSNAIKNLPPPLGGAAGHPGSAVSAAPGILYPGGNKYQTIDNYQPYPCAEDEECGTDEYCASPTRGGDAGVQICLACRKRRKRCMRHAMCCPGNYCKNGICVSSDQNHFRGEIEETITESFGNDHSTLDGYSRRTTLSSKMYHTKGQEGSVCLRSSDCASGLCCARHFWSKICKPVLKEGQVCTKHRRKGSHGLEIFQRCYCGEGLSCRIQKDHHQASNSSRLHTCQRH
# [10] = test system: Inhibin beta A chain (activin A); assay: INHBA (activin A) binders on microarrays, primary screen, biochemical, small-molecule microarray, 635 nm fluorescence scan (AID 1107); settings: small-molecule microarray binding, higher = more signal;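 also: mouse activin A protein probed at 4.33 µg/mL on printed slides; score merges bound-protein fluorescence near 667 nm with spot signal-to-noise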
Compound,composite z-score [1],composite z-score [2],composite z-score [3],z-score [4],composite z-score [5],composite z-score [6],composite z-score [7],composite z-score [8],composite z-score [9],composite z-score [10]
O=C1OC[C@@H](c2ccccc2)n2cc(/C=C/c3ccccc3)cc21,0.753,-0.222,0.0504,-1.55 (inactive),-0.256,-0.678,-0.609,-0.513,-0.161,0.0778
C=C(CCCC)C(=O)CC[C@@H](OC(C)=O)c1ccc(OCCO)cc1,0.476,-0.276,-0.169,3.03 (inactive),1.48,-0.198,-0.678,0.824,0.268,0.204
O=C1C2C=CC(C(O)C3CCCCC3)N(Nc3ccccc3F)C2C(=O)N1c1ccccc1 (stereo not given),1.12,1.15,0.95,-0.505 (inactive),0.873,1.29,0.157,1.08,-0.498,1.1
COc1ccc(C(=O)Nc2ccc(CN3C(=O)[C@@]4(O[C@@H](CC(=O)N(CCO)Cc5ccccc5)[C@H]([Si](C)(C)c5ccc(OC)cc5)[C@H]4C)c4ccccc43)cc2)cc1,0.901,-0.0966,-0.351,-1.78 (inactive),0.201,-0.185,0.7,0.335,0.502,0.432
COCCOC(=O)N1C(=O)[C@@]2(c3cc(C#CCC(C(=O)OC)C(=O)OC)ccc31)[C@H](c1ccc(O)cc1)N1[C@H](c3ccccc3)[C@H](c3ccccc3)OC(=O)[C@H]1[C@@H]2C(=O)N1CCc2cc(OC)c(OC)cc2C1,1.21,-0.149,0.131,0.0333 (inactive),1.09,1.08,0.294,0.728,0.384,0.0348
CCCCC(=C=CC[C@@H](O)c1ccc(OCCO)cc1)CCO,0.413,-0.0198,-0.305,-0.755 (inactive),0.701,-0.246,-0.899,-0.281,-0.549,1.09
